Test results published in PubChem BioAssay (EPA / NIEHS).
Inconclusive results are not listed. Active and inactive are the calls of the source. The calls were made as follows: active = hit-call score of the fitted dose curve at least 0.9, where 1 is the maximum; inconclusive = response in the unintended direction; inactive = score below 0.9.

How the values were obtained:
AR (gene 367) = AR (gene 367) (UniProt P10275); assay: ACEA_AR_antagonist_80hr: ACEA Biosciences xCELLigence Real-Time Cell Analysis on Androgen Receptor Antagonism for Proliferation (AID 2283787);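 also: 22Rv1 human prostate cancer cells with growth followed by electrical impedance; hits lower the impedance growth signal relative to DMSO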
Summary of the method: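 22Rv1 cells in assay medium, growth tracked by electrical impedance; compounds eight-point 1:4 dilutions from 100 uM final, duplicate plates. Endpoint at 80 h; loss of signal versus DMSO.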

[1] = target: Estrogen receptor beta (Homo sapiens) (UniProt Q92731); assay: ATG_hERb_XSP1: Attagene TRANS-FACTORIAL Multi-Species (XSP1) HepG2 Assay for human Estrogen Receptor (ESR2) (AID 2283788)
Sequence of Estrogen receptor beta (Homo sapiens) (Q92731 whole entry, looked up, the tested form may be a part): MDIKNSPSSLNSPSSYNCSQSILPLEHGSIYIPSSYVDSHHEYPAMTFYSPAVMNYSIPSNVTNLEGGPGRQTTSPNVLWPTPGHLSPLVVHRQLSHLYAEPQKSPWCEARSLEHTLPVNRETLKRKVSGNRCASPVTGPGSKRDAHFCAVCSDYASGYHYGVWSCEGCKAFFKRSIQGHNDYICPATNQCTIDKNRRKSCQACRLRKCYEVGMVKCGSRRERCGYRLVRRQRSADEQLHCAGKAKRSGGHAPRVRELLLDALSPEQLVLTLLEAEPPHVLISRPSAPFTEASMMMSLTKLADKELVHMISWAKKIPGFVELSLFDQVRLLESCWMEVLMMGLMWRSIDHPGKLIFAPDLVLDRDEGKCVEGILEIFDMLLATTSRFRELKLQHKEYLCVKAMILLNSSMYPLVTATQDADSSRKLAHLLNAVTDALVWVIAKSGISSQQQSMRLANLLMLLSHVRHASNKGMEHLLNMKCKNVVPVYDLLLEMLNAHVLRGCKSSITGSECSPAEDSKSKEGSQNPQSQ
Summary of the method: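 HepG2 cells transiently transfected with GAL4-UAS multiplexed reporter units, 3 nM 6-alpha-fluorotestosterone present; 24 h exposure. Reporter mRNA measured by RT-PCR, fluorescent labelling and capillary electrophoresis; gain of signal fitted against DMSO.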

[2] = ATG_M_19_XSP1: Attagene TRANS-FACTORIAL Multi-Species (XSP1) HepG2 Assay for M19 Transcription Factor (Internal Marker) (AID 2283798)
Summary of the method: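 HepG2 cells transiently transfected with multiplexed GAL4-UAS reporter units, dosed 24 h with 3 nM 6-alpha-fluorotestosterone present for partial AR stimulation. Reporter mRNA measured by RT-PCR with capillary electrophoresis; gain-of-signal fitted relative to DMSO.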

[3] = ATG_M_32_XSP1: Attagene TRANS-FACTORIAL Multi-Species (XSP1) HepG2 Assay for M32 Transcription Factor (Internal Marker) (AID 2283799)
Summary of the method: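 HepG2 cells transiently transfected with multi-species TRANS reporter units, dosed 24 h with 3 nM 6-alpha-fluorotestosterone present. Internal-marker reporter mRNA quantified by RT-PCR and capillary electrophoresis; positive-direction fit versus DMSO.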

[4] = target: Peroxisome proliferator-activated receptor gamma (Homo sapiens) (UniProt P37231); assay: ATG_hPPARg_XSP1: Attagene TRANS-FACTORIAL Multi-Species (XSP1) HepG2 Assay for human Peroxisome Proliferator-activated Receptor gamma (PPARg) (AID 2283800)
Sequence of Peroxisome proliferator-activated receptor gamma (Homo sapiens) (P37231 whole entry, looked up, the tested form may be a part): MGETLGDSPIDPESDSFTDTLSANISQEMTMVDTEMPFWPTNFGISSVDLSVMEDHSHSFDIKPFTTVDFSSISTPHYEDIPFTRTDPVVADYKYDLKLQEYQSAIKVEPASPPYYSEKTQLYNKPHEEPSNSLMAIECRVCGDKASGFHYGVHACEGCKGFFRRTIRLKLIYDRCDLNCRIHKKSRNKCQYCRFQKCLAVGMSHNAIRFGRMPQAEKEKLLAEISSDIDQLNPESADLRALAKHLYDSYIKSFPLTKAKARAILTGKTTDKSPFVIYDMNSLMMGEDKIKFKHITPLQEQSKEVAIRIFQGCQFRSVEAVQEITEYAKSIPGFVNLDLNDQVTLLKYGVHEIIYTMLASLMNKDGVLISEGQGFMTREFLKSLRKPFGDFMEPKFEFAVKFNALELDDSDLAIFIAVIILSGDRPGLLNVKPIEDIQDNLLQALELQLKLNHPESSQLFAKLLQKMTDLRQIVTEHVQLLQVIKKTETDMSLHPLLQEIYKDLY
Summary of the method: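 HepG2 cells transiently transfected with GAL4-UAS reporter units carrying chimeric NR-Gal4 proteins; 3 nM 6-alpha-fluorotestosterone present. After 24 h dosing, reporter mRNA quantified by RT-PCR and capillary electrophoresis; gain of signal relative to DMSO.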

[5] = system: zebrafish Peroxisome Proliferator-activated Receptor gamma (PPARg), gene 557037; assay: ATG_zfPPARg_XSP1: Attagene TRANS-FACTORIAL Multi-Species (XSP1) HepG2 Assay for zebrafish Peroxisome Proliferator-activated Receptor gamma (PPARg) (AID 2283801)
Summary of the method: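 HepG2 cells transiently transfected with GAL4-UAS reporter units including a zebrafish PPARg–GAL4 chimera, dosed 24 h with 3 nM 6-alpha-fluorotestosterone present. Reporter mRNA quantified by RT-PCR, FAM labelling, HpaI digestion and capillary electrophoresis; induction versus DMSO.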

[6] = target: mouse Peroxisome Proliferator-activated Receptor gamma (PPARg), Pparg (gene 19016) (UniProt P37238); assay: ATG_mPPARg_XSP1: Attagene TRANS-FACTORIAL Multi-Species (XSP1) HepG2 Assay for mouse Peroxisome Proliferator-activated Receptor gamma (PPARg) (AID 2283802)
Sequence of mouse Peroxisome Proliferator-activated Receptor gamma (PPARg), Pparg (gene 19016) (P37238 whole entry, looked up, the tested form may be a part): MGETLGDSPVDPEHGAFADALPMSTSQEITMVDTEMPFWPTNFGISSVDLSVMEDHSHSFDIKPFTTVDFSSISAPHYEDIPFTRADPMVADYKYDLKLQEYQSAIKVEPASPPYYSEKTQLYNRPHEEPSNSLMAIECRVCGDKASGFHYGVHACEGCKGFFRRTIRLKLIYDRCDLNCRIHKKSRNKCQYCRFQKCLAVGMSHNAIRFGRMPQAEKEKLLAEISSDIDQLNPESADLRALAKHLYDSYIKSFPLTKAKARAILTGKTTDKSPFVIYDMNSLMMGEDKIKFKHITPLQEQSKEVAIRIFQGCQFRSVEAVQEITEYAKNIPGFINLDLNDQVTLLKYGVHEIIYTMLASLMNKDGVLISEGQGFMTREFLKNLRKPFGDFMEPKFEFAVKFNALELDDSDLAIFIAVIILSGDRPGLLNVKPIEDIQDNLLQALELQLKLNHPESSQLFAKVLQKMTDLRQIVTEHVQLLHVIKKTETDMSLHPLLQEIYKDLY
Summary of the method: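 HepG2 cells transiently transfected with GAL4-UAS reporter units driven by mouse PPARg–GAL4 chimera; 3 nM 6-alpha-fluorotestosterone present. After 24 h dosing, reporter mRNA quantified by RT-PCR, fluorescent labelling and capillary electrophoresis; gain of signal versus DMSO.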

[7] = target: Nuclear receptor subfamily 1 group I member 2 (Mus musculus) (UniProt O54915); assay: ATG_mPXR_XSP1: Attagene TRANS-FACTORIAL Multi-Species (XSP1) HepG2 Assay for mouse Pregnane X Receptor (PXR) (AID 2283803)
Sequence of Nuclear receptor subfamily 1 group I member 2 (Mus musculus) (O54915 whole entry, looked up, the tested form may be a part): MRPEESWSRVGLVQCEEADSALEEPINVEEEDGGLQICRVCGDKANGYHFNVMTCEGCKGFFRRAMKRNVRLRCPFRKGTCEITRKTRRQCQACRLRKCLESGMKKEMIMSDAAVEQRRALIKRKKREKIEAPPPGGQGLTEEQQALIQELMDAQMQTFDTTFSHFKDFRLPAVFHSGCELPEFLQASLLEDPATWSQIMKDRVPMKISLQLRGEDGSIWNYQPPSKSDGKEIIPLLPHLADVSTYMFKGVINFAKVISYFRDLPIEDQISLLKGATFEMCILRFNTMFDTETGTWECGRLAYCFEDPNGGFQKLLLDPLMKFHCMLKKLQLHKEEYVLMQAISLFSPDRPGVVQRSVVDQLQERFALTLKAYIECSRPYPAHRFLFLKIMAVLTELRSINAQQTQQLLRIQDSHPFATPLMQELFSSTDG
Summary of the method: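 Transiently transfected HepG2 cells expressing a receptor-Gal4 chimera drive a GAL4-UAS reporter; 3 nM 6-alpha-fluorotestosterone included. Reporter mRNA read 24 h post-dose by RT-PCR and capillary electrophoresis; gain of signal relative to DMSO.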

[8] = target: human Thyroid hormone Receptor alpha (TRa), THRA (gene 7067) (UniProt P10827); assay: ATG_hTRa_XSP1: Attagene TRANS-FACTORIAL Multi-Species (XSP1) HepG2 Assay for human Thyroid hormone Receptor alpha (TRa) (AID 2283805)
Sequence of human Thyroid hormone Receptor alpha (TRa), THRA (gene 7067) (P10827 whole entry, looked up, the tested form may be a part): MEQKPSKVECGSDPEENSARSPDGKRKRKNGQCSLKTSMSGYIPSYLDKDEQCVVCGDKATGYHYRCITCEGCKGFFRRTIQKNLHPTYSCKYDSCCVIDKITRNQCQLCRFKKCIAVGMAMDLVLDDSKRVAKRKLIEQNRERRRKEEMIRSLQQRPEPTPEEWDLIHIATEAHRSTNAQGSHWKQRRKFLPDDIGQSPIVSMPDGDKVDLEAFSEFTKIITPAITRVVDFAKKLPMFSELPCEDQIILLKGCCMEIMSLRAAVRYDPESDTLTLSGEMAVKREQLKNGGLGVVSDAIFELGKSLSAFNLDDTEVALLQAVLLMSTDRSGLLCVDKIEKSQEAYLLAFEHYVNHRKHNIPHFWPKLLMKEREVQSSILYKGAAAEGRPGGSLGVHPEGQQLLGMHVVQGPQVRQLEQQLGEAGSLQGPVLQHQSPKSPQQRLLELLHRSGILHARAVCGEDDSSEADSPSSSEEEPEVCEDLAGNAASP
Summary of the method: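 HepG2 cells transiently transfected with GAL4-UAS reporter units expressing chimeric NR-Gal4 proteins, dosed 24 hours with 3 nM 6-alpha-fluorotestosterone present. Reporter mRNA measured by RT-PCR and capillary electrophoresis; gain of signal fitted versus DMSO.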

[9] = system: turtle Thyroid Hormone Receptor, alpha (TRa), gene 101949057; assay: ATG_trTRa_XSP1: Attagene TRANS-FACTORIAL Multi-Species (XSP1) HepG2 Assay for turtle Thyroid Hormone Receptor, alpha (TRa) (AID 2283806)
Summary of the method: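 HepG2 cells transiently transfected with GAL4-UAS reporter units and chimeric receptor-Gal4 constructs, with 3 nM 6-alpha-fluorotestosterone present. Reporter mRNA was quantified 24 h after dosing by RT-PCR, 6-FAM labelling and capillary electrophoresis; gain of signal versus DMSO.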

[10] = target: zebrafish Thyroid Hormone Receptor alpha (TRa), thraa (gene 30670) (UniProt Q98867); assay: ATG_zfTRa_XSP1: Attagene TRANS-FACTORIAL Multi-Species (XSP1) HepG2 Assay for zebrafish Thyroid Hormone Receptor alpha (TRa) (AID 2283807)
Summary of the method: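 HepG2 cells transiently transfected with GAL4-UAS reporter units including a zebrafish TRa–Gal4 chimera, dosed 24 h with 3 nM 6-alpha-fluorotestosterone present. Reporter mRNA quantified by RT-PCR and capillary electrophoresis; gain versus DMSO.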

[11] = target: human Thyroid hormone Receptor beta (TRb), THRB (gene 7068) (UniProt P10828); assay: ATG_hTRb_XSP1: Attagene TRANS-FACTORIAL Multi-Species (XSP1) HepG2 Assay for human Thyroid hormone Receptor beta (TRb) (AID 2283808)
Sequence of human Thyroid hormone Receptor beta (TRb), THRB (gene 7068) (P10828 whole entry, looked up, the tested form may be a part): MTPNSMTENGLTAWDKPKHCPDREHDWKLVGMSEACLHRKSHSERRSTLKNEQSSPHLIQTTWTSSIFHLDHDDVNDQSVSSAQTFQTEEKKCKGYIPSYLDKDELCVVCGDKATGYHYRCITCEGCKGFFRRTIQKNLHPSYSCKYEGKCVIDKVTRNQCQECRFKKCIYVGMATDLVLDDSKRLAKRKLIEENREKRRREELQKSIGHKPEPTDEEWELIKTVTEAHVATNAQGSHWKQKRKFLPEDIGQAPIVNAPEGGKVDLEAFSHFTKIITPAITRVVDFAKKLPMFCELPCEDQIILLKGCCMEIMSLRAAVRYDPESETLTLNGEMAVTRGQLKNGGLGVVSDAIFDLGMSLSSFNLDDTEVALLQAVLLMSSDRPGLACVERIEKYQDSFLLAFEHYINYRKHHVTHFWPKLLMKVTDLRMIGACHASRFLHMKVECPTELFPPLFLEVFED
Summary of the method: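 HepG2 cells transiently transfected with reporter units driving GAL4-UAS reporters for chimeric NR-Gal4 proteins; 24 h chemical exposure with 3 nM 6-alpha-fluorotestosterone present. Reporter mRNA quantified by RT-PCR and capillary electrophoresis, gain of signal versus DMSO.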

[12] = ATG_XTT_Cytotoxicity_XSP1: Cytotoxicity Assessment in the Attagene TRANS-FACTORIAL Multi-Species (XSP1) HepG2 Assay (AID 2283810)
Summary of the method: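 XTT viability readout taken at 24 hours post-dosing in HepG2 liver cells co-treated with 3 nM 6-alpha-fluorotestosterone. Signal loss relative to DMSO controls reflects cytotoxicity.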

[13] = ATG_M_06_XSP2: Attagene TRANS-FACTORIAL Multi-Species (XSP2) HepG2 Assay for M06 Transcription Factor (Internal Marker) (AID 2283811);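 also: hits are increases in signal above the DMSO baseline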
Summary of the method: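 HepG2 cells transiently transfected with GAL4-UAS multiple reporter units, medium containing 3 nM 6-alpha-fluorotestosterone and 1.5 nM norgestrel; reporter mRNA measured 24 hours post-dosing by RT-PCR and capillary electrophoresis. Internal background marker, gain of signal vs DMSO.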

[14] = system: turtle Androgen Receptor (AR), gene 101947425; assay: ATG_trAR_XSP1: Attagene TRANS-FACTORIAL Multi-Species (XSP1) HepG2 Assay for turtle Androgen Receptor (AR) (AID 2283786)
Summary of the method: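 HepG2 cells transiently transfected with a turtle AR–GAL4 chimera and GAL4-UAS reporter, co-treated with 3 nM 6-alpha-fluorotestosterone for partial stimulation. Reporter mRNA is quantified at 24 h by RT-PCR and capillary electrophoresis, gain-of-signal versus DMSO.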

[15] = target: zebrafish Thyroid Hormone Receptor beta (TRb), thrb (gene 30607) (UniProt Q9PVE4); assay: ATG_zfTRb_XSP1: Attagene TRANS-FACTORIAL Multi-Species (XSP1) HepG2 Assay for zebrafish Thyroid Hormone Receptor beta (TRb) (AID 2283809)
Sequence of zebrafish Thyroid Hormone Receptor beta (TRb), thrb (gene 30607) (Q9PVE4 whole entry, looked up, the tested form may be a part): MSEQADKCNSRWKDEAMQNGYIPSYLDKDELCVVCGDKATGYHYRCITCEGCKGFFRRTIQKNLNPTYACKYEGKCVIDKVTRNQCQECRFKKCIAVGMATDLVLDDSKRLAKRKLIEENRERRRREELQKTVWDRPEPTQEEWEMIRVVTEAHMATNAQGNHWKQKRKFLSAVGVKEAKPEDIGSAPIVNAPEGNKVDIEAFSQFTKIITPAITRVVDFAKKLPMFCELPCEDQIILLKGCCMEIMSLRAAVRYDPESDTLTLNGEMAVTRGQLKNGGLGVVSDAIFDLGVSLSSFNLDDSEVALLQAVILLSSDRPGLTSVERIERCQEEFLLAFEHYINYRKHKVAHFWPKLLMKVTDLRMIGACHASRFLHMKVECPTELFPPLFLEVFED
Summary of the method: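 HepG2 cells transiently transfected with multiplexed GAL4-UAS reporter units expressing chimeric zebrafish TRb–Gal4. Dosed 24 h with 3 nM 6-alpha-fluorotestosterone present; reporter mRNA measured by RT-PCR, HpaI digestion and capillary electrophoresis; gain of signal versus DMSO.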

[16] = ATG_M_06_XSP1: Attagene TRANS-FACTORIAL Multi-Species (XSP1) HepG2 Assay for M06 Transcription Factor (Internal Marker) (AID 2283790)
Summary of the method: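 Transfected HepG2 multi-reporter system treated 24 h in the presence of 3 nM 6-alpha-fluorotestosterone. The M06 internal marker transcript was quantified by RT-PCR with capillary electrophoresis as a background control, and gain of signal was scored versus DMSO.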

[17] = ATG_M_61_XSP1: Attagene TRANS-FACTORIAL Multi-Species (XSP1) HepG2 Assay for M61 Transcription Factor (Internal Marker) (AID 2283797)
Summary of the method: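 HepG2 cells transiently transfected with multiplexed GAL4-driven reporter units, dosed 24 h with 3 nM 6-alpha-fluorotestosterone present. Reporter mRNA quantified by RT-PCR, 6-FAM labelling, HpaI digestion and capillary electrophoresis; internal-marker background control, gain of signal versus DMSO.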

[18] = target: GAL4 Transcription Factor (Internal Marker), GAL4 (gene 855828) (UniProt P04386); assay: ATG_GAL4_XSP1: Attagene TRANS-FACTORIAL Multi-Species (XSP1) HepG2 Assay for GAL4 Transcription Factor (Internal Marker) (AID 2283789)
Sequence of GAL4 Transcription Factor (Internal Marker), GAL4 (gene 855828) (P04386 whole entry, looked up, the tested form may be a part): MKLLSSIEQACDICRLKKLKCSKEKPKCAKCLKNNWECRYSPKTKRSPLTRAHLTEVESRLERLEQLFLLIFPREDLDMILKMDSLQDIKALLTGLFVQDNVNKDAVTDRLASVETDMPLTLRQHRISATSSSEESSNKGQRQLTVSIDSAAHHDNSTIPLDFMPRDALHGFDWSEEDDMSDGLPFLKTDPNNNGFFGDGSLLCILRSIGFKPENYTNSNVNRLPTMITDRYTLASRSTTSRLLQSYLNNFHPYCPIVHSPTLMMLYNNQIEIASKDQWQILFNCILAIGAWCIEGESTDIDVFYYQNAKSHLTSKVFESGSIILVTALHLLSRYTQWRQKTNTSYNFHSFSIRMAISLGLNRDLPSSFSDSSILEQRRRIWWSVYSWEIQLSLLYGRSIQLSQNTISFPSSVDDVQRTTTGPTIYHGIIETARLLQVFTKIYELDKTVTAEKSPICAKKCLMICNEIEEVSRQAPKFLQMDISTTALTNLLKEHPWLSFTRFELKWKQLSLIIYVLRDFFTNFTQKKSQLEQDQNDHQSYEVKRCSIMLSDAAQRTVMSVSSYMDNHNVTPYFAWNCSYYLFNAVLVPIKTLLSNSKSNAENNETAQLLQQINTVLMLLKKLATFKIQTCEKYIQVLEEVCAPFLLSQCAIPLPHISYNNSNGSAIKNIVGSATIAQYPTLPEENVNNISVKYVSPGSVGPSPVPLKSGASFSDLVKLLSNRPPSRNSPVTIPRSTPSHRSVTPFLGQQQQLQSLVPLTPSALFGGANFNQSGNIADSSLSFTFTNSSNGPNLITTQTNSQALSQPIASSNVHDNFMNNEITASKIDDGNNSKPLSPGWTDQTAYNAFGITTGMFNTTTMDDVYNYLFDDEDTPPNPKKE
Summary of the method: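 HepG2 cells transiently transfected with multiplexed GAL4-UAS reporter units were exposed for 24 h with 3 nM 6-alpha-fluorotestosterone present. Reporter mRNA was quantified by RT-PCR, FAM labelling, HpaI digestion and capillary electrophoresis; background-control readout, gain-of-signal versus DMSO.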

[19] = target: frog Thyroid hormone Receptor alpha (TRa), thra-a (gene 397942) (UniProt P15204); assay: ATG_frTRa_XSP1: Attagene TRANS-FACTORIAL Multi-Species (XSP1) HepG2 Assay for frog Thyroid hormone Receptor alpha (TRa) (AID 2283804)
Sequence of frog Thyroid hormone Receptor alpha (TRa), thra-a (gene 397942) (P15204 whole entry, looked up, the tested form may be a part): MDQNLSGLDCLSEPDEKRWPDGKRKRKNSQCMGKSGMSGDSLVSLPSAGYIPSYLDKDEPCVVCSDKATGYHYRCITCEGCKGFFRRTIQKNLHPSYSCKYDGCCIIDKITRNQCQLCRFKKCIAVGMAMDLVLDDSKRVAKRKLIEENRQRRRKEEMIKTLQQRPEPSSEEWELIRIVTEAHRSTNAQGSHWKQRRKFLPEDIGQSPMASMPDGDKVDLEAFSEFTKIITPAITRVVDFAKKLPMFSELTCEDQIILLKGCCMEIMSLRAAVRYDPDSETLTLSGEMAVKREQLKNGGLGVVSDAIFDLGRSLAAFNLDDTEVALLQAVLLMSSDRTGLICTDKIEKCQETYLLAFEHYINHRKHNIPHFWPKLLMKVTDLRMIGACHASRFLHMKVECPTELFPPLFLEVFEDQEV
Summary of the method: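 HepG2 cells transiently transfected with frog TRa-GAL4 chimeric reporter units, dosed 24 hr with 3 nM 6-alpha-fluorotestosterone present; reporter mRNA quantified by RT-PCR, fluorescent labelling and capillary electrophoresis, gain of signal versus DMSO.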

Measured: AC50

O=[N+]([O-])/N=C1\NCCN1Cc1ccc(Cl)nc1
inactive: AR (gene 367)

CCCN(CCOc1c(Cl)cc(Cl)cc1Cl)C(=O)n1ccnc1
inactive: [1] | [2] | [3] | [5] | [8] | [9] | [10] | [11] | [13]
active: [4] 33.4 µM | [6] 15.8 µM | [7] 0.11 µM | [12] 100 µM

C[C@H]1[C@H](c2ccc(Cl)cc2)SC(=O)N1C(=O)NC1CCCCC1
active: AR (gene 367) 19.1 µM

CCOC1Oc2ccc(OS(C)(=O)=O)cc2C1(C)C (configuration not stated)
active: AR (gene 367) 50 µM

O=S(=O)(O)C(F)(F)C(F)(F)C(F)(F)C(F)(F)C(F)(F)C(F)(F)C(F)(F)C(F)(F)F
inactive: [2] | [3] | [15] | [13]
active: [14] 130 µM | [6] 73.1 µM | [7] 57.9 µM | [10] 140 µM | [12] 154 µM

O=S1OCC2C(CO1)C1(Cl)C(Cl)=C(Cl)C2(Cl)C1(Cl)Cl (configuration not stated)
active: AR (gene 367) 9.11 µM | [7] 0.512 µM
not listed: [1] | [3] | [5] | [14] | [18] | [19]
inactive: all other assays above

COP(=S)(OC)Oc1ccc(SC)c(C)c1
active: [1] 22.2 µM | [4] 22.5 µM | [6] 41.5 µM | [7] 8.91 µM
not listed: AR (gene 367) | [2] | [14] | [19]
inactive: all other assays above

Oc1ccc(Cl)cc1Cc1ccccc1
active: AR (gene 367) 11.2 µM | [6] 10.1 µM
not listed: [2] | [3] | [4] | [14] | [18]
inactive: all other assays above

O=C(O)C(F)(F)C(F)(F)C(F)(F)C(F)(F)C(F)(F)C(F)(F)C(F)(F)F
inactive: [13]

CCCN(CCC)c1c([N+](=O)[O-])cc(C(F)(F)F)cc1[N+](=O)[O-]
active: AR (gene 367) 62.7 µM | [4] 27.1 µM | [6] 35.1 µM | [7] 2.85 µM
inactive: [16] | [17] | [5] | [9] | [10] | [11] | [15] | [12] | [13]

CC1(C)C(C=C(Cl)Cl)C1C(=O)OC(C#N)c1ccc(F)c(Oc2ccccc2)c1 (configuration not stated)
active: [4] 11.1 µM | [6] 9.66 µM | [7] 0.436 µM
not listed: AR (gene 367) | [2] | [3] | [13] | [14] | [18]
inactive: all other assays above

CCC(C)(C)C(=O)OC1=C(c2ccc(Cl)cc2Cl)C(=O)OC12CCCCC2
inactive: AR (gene 367)

CCOCN(C(=O)CCl)c1c(C)cccc1CC
inactive: [18] | [2] | [12]
active: [4] 0.727 µM | [6] 1.89 µM | [7] 4 µM

O=[N+]([O-])c1c(Cl)c(Cl)c(Cl)c(Cl)c1Cl
active: AR (gene 367) 74.6 µM

CC(C)(C)C(O)/C(=C\c1ccc(Cl)cc1Cl)n1cncn1 (configuration not stated)
inactive: [13]

Oc1cc(Cl)ccc1Oc1ccc(Cl)cc1Cl
active: [4] 9.39 µM | [6] 11.1 µM | [7] 14.4 µM | [8] 7.06 µM | [9] 11.1 µM | [10] 14 µM | [12] 100 µM
not listed: AR (gene 367) | [2] | [14]
inactive: all other assays above

C#CCN1C(=O)COc2cc(F)c(N3C(=O)C4=C(CCCC4)C3=O)cc21
active: AR (gene 367) 64.5 µM

O=C(O)CCCOc1ccc(Cl)cc1Cl
inactive: AR (gene 367)

Cc1[nH]c(=O)n(C(C)(C)C)c(=O)c1Cl
inactive: AR (gene 367)
